# Experimental data: PubChem BioAssay (NCI)
# This is part of a sample that, as a whole, favours compounds with a hit. Of some 83,000 tested, about 20% had one in any assay.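 The endpoint reported here, percent growth, reads 100 for growth as untreated, 0 for no net growth and -100 for all cells dead.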 Active and inactive are the calls of the source. Rule for the calls: active = growth percent below 10; inactive = the rest.
# Test system: EKVX NSCLC
# Assay: NCI-60 one-dose screen, 48 h (100 = growth as untreated, 0 = no growth, -100 = all killed)
# Details: 10 µM unless noted
row,SMILES,growth
1,COC(=O)c1nc(-c2ccccc2)oc1S(=O)(=O)n1nc(-c2ccccc2)cc1N,95.9% (inactive)
2,COc1ccc(C(=O)c2cc(OC)c(C)c(OC)c2)cc1OC(=O)CCl,64.4% (inactive)
3,CC(=O)c1cnc(-c2ccccc2)nc1CBr,79.7% (inactive)
4,O=C1CC23OC4ON=C(Br)C4C2C(O)c2ccccc2N13 (stereo not drawn),92.1% (inactive)
5,COc1ccc(C(=S)c2cc(OC)c(OC)c(OC)c2)cc1OC(=O)CCl,71.8% (inactive)
6,COc1ccc2oc(=O)cc(-c3c(C#N)c(N)n4nc(N)c(C#N)c4c3C#N)c2c1,100% (inactive)
7,O=C(Nc1cc(Br)ccn1)c1cc2cc(Nc3nc(-c4ccccc4)nc4ccccc34)ccc2oc1=O,109% (inactive)
8,CC1CCCN(CCCCCOc2ccc3oc4ccc(Cl)cc4c(=O)c3c2)C1 (stereo not drawn),78.3% (inactive)
9,COc1cc(C2=NNC(c3ccc(N(C)C)cc3)C2)cc(OC)c1OC (stereo not drawn),44.4% (inactive)
10,Cn1c2ccccc2c2c(OC(=O)c3ccccc3)c3c(nc21)-c1ccccc1C3,86% (inactive)
11,COc1cc(C(C)c2ccc3c(ccn3C)c2)cc(OC)c1OC (stereo not drawn),34.9% (inactive)
12,CC(=O)OCC1SC(OC(C)=O)C(NC(=O)/C=C/CCl)C(OC(C)=O)C1OC(C)=O (stereo not drawn),102% (inactive)
13,C[C@H]1[C@H](C)CC[C@]2(C(=O)OCCCC[P+](c3ccccc3)(c3ccccc3)c3ccccc3)CC[C@]3(C)C(=CC[C@@H]4[C@@]5(C)CC[C@H](OC(=O)C(Cl)Cl)C(C)(C)[C@@H]5CC[C@]43C)[C@H]12,-35.4% (active)
14,O=C1C(=O)c2c(nc3ccc(C(F)(F)F)cn23)-c2ccccc21,-72.5% (active)
15,COc1ccc2[nH]c(-c3ccccc3)c(C=C(C#N)C#N)c2c1,33.3% (inactive)
16,NC(=N\N=C\c1ccccc1O)/C(N)=N/N=C/c1ccccc1O,88.5% (inactive)
17,Cc1ccc(-c2nc(C#N)c(S(=O)(=O)N(C)CCO)o2)cc1,107% (inactive)
18,CC[C@H](Nc1ncnc2nc[nH]c12)c1nc2cccc(CC(=O)c3ccc(C(=O)NO)cc3)c2c(=O)n1-c1ccccc1,90.6% (inactive)
19,NC(=O)c1ccc2nc3c(n2c1)C(=O)C(=O)c1ccccc1-3,-76% (active)

row,SMILES,growth
1,COc1cccc(C(=O)OCCn2nc3c4c(cccc42)C(=O)c2ccccc2-3)c1O,56.1% (inactive)
2,COc1ccc(C(C)c2cc(OC)c(OC)c(OC)c2)cc1 (stereo not drawn),35.8% (inactive)
3,C#C[C@@]1(O)[C@@H](CO)O[C@@H](n2ccc3c(N)ncnc32)[C@@H]1O,-4.75% (active)
4,COc1cc(NC(=O)COc2cc(C)nc3ccc(OC)cc23)cc(OC)c1,91.5% (inactive)
5,CN1CCN(C(=O)[C@@]2(C)CC[C@]3(C)CC[C@]4(C)C(=CC[C@@H]5[C@@]6(C)CC[C@H](OC(=O)c7cccnc7)C(C)(C)[C@@H]6CC[C@]54C)[C@@H]3C2)CC1,76.3% (inactive)
6,NS(=O)(=O)c1ccc(N2Cc3cc(Cl)ccc3OC3=C2C(=O)N(CC2CCCCC2)C3=O)cc1,-65.1% (active)
7,CCCCc1nc(Cl)c(C2CC(c3ccc(Cl)cc3)=NN2c2cc(Cl)cc(Cl)c2)[nH]1 (stereo not drawn),57.8% (inactive)
8,C[C@H]1[C@H](C)CC[C@]2(C(=O)OCCOCCOCC[P+](c3ccccc3)(c3ccccc3)c3ccccc3)CC[C@]3(C)C(=CC[C@@H]4[C@@]5(C)CC[C@H](OC(=O)C(Cl)Cl)C(C)(C)[C@@H]5CC[C@]43C)[C@H]12,-3.78% (active)
9,C=C(C)[C@@H]1CC[C@]2(C(=O)N3CCN(C)CC3)CC[C@]3(C)[C@H](CC[C@@H]4[C@@]5(C)C/C(=C/c6ccco6)C(=O)C(C)(C)[C@@H]5CC[C@]43C)[C@@H]12,68.2% (inactive)
10,Clc1ccc2c(NCCCNC3CCCCC3)ccnc2c1,66.2% (inactive)
11,CCSc1nc(Cl)c(C#N)c(-c2ccc(F)cc2)n1,95.2% (inactive)
12,COc1cc2c(cc1OCCCOc1cc3c(cc1OC)C(=O)N1CC(F)(F)C[C@H]1C=N3)N=C[C@@H]1CC(F)(F)CN1C2=O,49.2% (inactive)
13,CN1CCN(CC#CCOC(=O)CNC(=O)[C@]23CCC(C)(C)C[C@H]2C2=CC[C@@H]4[C@@]5(C)CC[C@H](O)C(C)(C)[C@@H]5CC[C@@]4(C)[C@]2(C)CC3)CC1,89.1% (inactive)
14,COc1cc(C(=O)N2CCN(c3ccccc3OC)CC2)c(NC(=O)c2cnccn2)cc1OCc1ccccc1,57.2% (inactive)
15,C(=C\c1cn(-c2ccccc2)nc1-c1ccccc1)/c1nnc(-c2c[nH]c3ccccc23)o1,50.8% (inactive)
16,Nc1c(C(=O)Nc2ccccn2)sc2nc3c(cc12)C(=O)CCC3,34.4% (inactive)
17,C=C1C(=O)O[C@H]2[C@H]1CC/C(COC(=O)CCCCCCC(=O)OC/C1=C/CC[C@@]3(C)O[C@H]3[C@H]3OC(=O)C(=C)[C@@H]3CC1)=C\CC[C@@]1(C)O[C@@H]21,24.6% (inactive)
18,O=C(Nc1ccc2ncnc(Nc3ccc(F)c(Cl)c3)c2c1)c1ccccc1,61.2% (inactive)
19,O=C(NC[C@H](O)CN1CCc2ccccc2C1)c1cc(NC2COC2)ncn1,111% (inactive)
